From PubChem BioAssay (Tox21)
The source made the active and inactive calls. A call without a number means that no potency is given here. Unless noted, calls follow the shape of the dose curve; as a rule, active = well fitted curve in the direction sought with a large enough effect in the repeat runs; inconclusive = weak or mixed curves; inactive = no such curve, though single readings can be large; an effect the other way counts as inactive or inconclusive.

Key:
[1] = qHTS assay for small molecules that induce genotoxicity in human embryonic kidney cells expressing luciferase-tagged ATAD5 (AID 651632); also: nearly all actives have a fitted effect of over 15% in size
Procedure, shortened: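 Cells were seeded at 2,000 per well, dosed with compound, and incubated 16 hr at 37C in 5% CO2. Luciferase activity was then quantified after a 30 min room-temperature incubation with Amplite.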

[2] = qHTS assay for small molecule agonists of the p53 signaling pathway - cell viability (AID 651633; calls by dose curve; also: nearly all actives have a fitted effect of over 30% in size; also: potency is read from the fitted curve at half-maximal effect)
Procedure, shortened: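 p53RE-bla cells were treated with compound for 16 hours at 37 C. Cytotoxicity was then measured as CellTiter-Glo luminescence after 30 min at room temperature.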

[3] = qHTS assay for small molecules that induce genotoxicity in human embryonic kidney cells expressing luciferase-tagged ATAD5 - cell viability (AID 651634; calls by dose curve; also: nearly all actives have a fitted effect of over 25% in size)
Procedure, shortened: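 Cells (HEK293T, luciferase-tagged ATAD5) are seeded at 2,000 per well, dosed with compound or DMSO vehicle, and incubated 15.5 hr at 37C and 5% CO2. CellTiter-Fluor is added for 30 min before fluorescence is measured.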

[4] = qHTS assay to test for compound auto fluorescence at 590 nm (red) in HepG2 cells (AID 720674)
Procedure, shortened: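 Fluorescence at 590 nm emission following 540 nm excitation was recorded from HepG2 wells one hour after compound transfer, with DMSO-only wells as vehicle and Rose Bengal sodium equivalency as the scale.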

[5] = qHTS assay to test for compound auto fluorescence at 535 nm (green) in HepG2 cells (AID 720675)
[6] = qHTS assay to test for compound auto fluorescence at 460 nm (blue) in HEK293 cells (AID 720678)
Procedure, shortened: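 Intrinsic compound fluorescence is recorded in live HEK293 cultures after overnight incubation at 37C, 5% CO2, using excitation 405 nm and emission 460 nm. Values are referenced to triamterene.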

[7] = qHTS assay to test for compound auto fluorescence at 590 nm (red) in HEK293 cells (AID 720679)
Procedure, shortened: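 Red autofluorescence, HEK293 cells: 2,000 cells/well; attach 4-5 hr 37C; add 23 nL cpd or DMSO; incubate o/n 37C 5% CO2; read Ex540/Em590; Rose Bengal sodium reference.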

[8] = qHTS assay to test for compound auto fluorescence at 535 nm (green) in HEK293 cells (AID 720680)
[9] = qHTS assay to test for compound auto fluorescence at 460 nm (blue) in HEK293 cell free culture (AID 720681)
Procedure, shortened: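 Compounds were added to cell-free DMEM with 10% FBS and fluorescence read directly. The blue channel used 405 nm excitation and 460 nm emission, with triamterene as the reference fluorophore.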

[10] = qHTS assay to test for compound auto fluorescence at 535 nm (green) in HEK293 cell free culture (AID 720682)
Procedure, shortened: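 Compounds were pin-transferred into cell-free DMEM with 10% FBS, and green fluorescence was read at excitation 485 nm and emission 535 nm. Intensities were expressed as fluorescein-equivalent values.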

[11] = qHTS assay to test for compound auto fluorescence at 590 nm (red) in HEK293 cell free culture (AID 720683)
Procedure, shortened: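 Cell-free wells of DMEM with 10% FBS received compound, and intrinsic fluorescence was read at excitation/emission 540/590 nm. Values expressed as equivalence to Rose Bengal sodium.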

[12] = qHTS assay to test for compound auto fluorescence at 590 nm (red) in HepG2 cell free culture (AID 720684)
Procedure, shortened: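 Auto fluorescence equivalency versus Rose Bengal sodium, red channel Ex/Em 540/590 nm; compounds in cell-free MEM/10% FBS; DMSO vehicle control.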

[13] = qHTS assay to test for compound auto fluorescence at 460 nm (blue) in HepG2 cell free culture (AID 720685)
Procedure, shortened: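 Cell-free plates of MEM plus 10% FBS received 23 nL compound or DMSO vehicle; blue-channel (405/460 nm) intensity scored against triamterene as reference fluorophore.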

[14] = qHTS assay to test for compound auto fluorescence at 535 nm (green) in HepG2 cell free culture (AID 720686)
[15] = qHTS assay to test for compound auto fluorescence at 460 nm (blue) in HepG2 cells (AID 720687)
Procedure, shortened: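 HepG2 cells in MEM with 10% FBS, attached overnight at 37 C, were exposed to compound or DMSO for 1 hr at 37 C, 5% CO2. Blue fluorescence was read at 405/460 nm, with triamterene as reference fluorophore.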

[16] = biological target: Glucocorticoid receptor (Homo sapiens) (UniProt P04150); assay: qHTS assay to identify small molecule agonists of the glucocorticoid receptor (GR) signaling pathway (AID 720691; active = well fitted activation curve with a large enough effect in the signal ratio in the repeat runs, not every such curve was filed as active; inconclusive = weak or mixed curves, or effect the other way; inactive = no such curve, though single readings can be large or run the other way; the % refers to the signal ratio; also: potency is read from the fitted curve at half-maximal effect); settings: GR-bla HeLa, beta-lactamase reporter ratio, 18 h; activation: at 62.4 µM (top of the series)
Sequence of Glucocorticoid receptor (Homo sapiens) (P04150 whole entry, looked up): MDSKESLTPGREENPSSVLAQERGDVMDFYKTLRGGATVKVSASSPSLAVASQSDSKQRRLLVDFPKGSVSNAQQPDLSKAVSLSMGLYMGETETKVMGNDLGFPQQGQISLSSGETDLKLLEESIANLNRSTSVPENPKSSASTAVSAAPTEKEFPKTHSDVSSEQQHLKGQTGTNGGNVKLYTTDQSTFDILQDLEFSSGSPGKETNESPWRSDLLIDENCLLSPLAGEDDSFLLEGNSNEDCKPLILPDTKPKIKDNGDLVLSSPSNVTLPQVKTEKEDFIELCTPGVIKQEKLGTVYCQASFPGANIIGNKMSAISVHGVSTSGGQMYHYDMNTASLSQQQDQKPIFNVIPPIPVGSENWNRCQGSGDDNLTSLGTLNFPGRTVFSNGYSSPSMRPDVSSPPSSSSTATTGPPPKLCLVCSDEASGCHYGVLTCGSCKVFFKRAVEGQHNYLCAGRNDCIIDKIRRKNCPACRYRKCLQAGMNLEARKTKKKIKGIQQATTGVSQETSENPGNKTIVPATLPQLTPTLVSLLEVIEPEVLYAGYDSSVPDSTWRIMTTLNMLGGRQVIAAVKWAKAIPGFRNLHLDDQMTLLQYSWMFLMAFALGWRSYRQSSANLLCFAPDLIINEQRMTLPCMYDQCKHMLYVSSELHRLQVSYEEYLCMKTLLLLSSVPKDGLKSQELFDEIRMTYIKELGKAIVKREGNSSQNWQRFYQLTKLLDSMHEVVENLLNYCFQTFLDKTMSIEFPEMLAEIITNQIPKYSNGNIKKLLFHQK
Procedure, shortened: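 Steps: seed GR-bla HeLa cells, incubate 4 h at 37 C/5% CO2; pin-transfer DMSO-dissolved compounds; incubate 18 h at 37 C; add LiveBLAzer B/G FRET substrate; after 2 h at room temperature, measure fluorescence.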

[17] = biological target: Glucocorticoid receptor (Homo sapiens) (UniProt P04150); assay: qHTS assay to identify small molecule antagonists of the glucocorticoid receptor (GR) signaling pathway (AID 720692; active = well fitted inhibition curve with a large enough effect in the signal ratio in the repeat runs, not every such curve was filed as active; inconclusive = weak or mixed curves, or effect the other way; inactive = no such curve, though single readings can be large or run the other way; the % refers to the signal ratio)
Procedure, shortened: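 Antagonism was scored as loss of dexamethasone-driven (5 nM final) reporter signal in HeLa cells bearing a glucocorticoid response element–beta-lactamase construct, after 18 h compound exposure at 37 C and 2 h FRET substrate loading.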

[18] = qHTS assay for small molecule disruptors of the mitochondrial membrane potential - cell viability (AID 720634; calls by dose curve; also: nearly all actives have a fitted effect of over 20% in size; also: potency is read from the fitted curve at half-maximal effect)
Procedure, shortened: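 Cytotoxicity was measured by ATP quantitation in HepG2 wells that had first been treated with compound for 1 hr and stained with m-MPI dye; CellTiter-Glo incubation was 30 min at room temperature.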

[19] = qHTS assay for small molecule disruptors of the mitochondrial membrane potential (AID 720635); also: potency is read from the fitted curve at half-maximal effect
Procedure, shortened: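 HepG2 cells exposed to compound 1 hr at 37C, then Mito-MPS dye 30 min. Ratio read of aggregate (540/590 nm) versus monomer (490/535 nm) fluorescence.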

SMILES	Potency [1]	Potency [2]	Potency [3]	Potency [4]	Potency [5]	Potency [6]	Potency [7]	Potency [8]	Potency [9]	Potency [10]	Potency [11]	Potency [12]	outcome [13]	Potency [14]	outcome [15]	Potency [16]	Potency [17]	Potency [18]	Potency [19]
CCCCCCCN(CC)CCCC(O)c1ccc(NS(C)(=O)=O)cc1 (configuration not stated)	inactive	inactive	inactive	inactive	inactive	inactive	inactive	inactive	inactive	inactive	inactive	inactive	inactive	inactive	inactive	inactive	inactive		
N[C@H](CCC(=O)O)C(=O)O	inactive	inactive		inactive	inactive	inactive	inactive	inactive	inactive	inactive	inactive	inactive	inactive	inactive	inactive	inactive		inactive	
CC(C)(S)[C@@H](N)C(=O)O	inactive	inactive	inactive	inactive	inactive	inactive	inactive	inactive	inactive	inactive	inactive	inactive	inactive	inactive	inactive	inactive	inactive		
O=C(CCCN1CCC(n2c(=S)[nH]c3ccccc32)CC1)c1ccc(F)cc1	inactive	inactive		inactive	inactive	inactive	inactive	inactive	inactive	inactive	inactive	inactive	inactive	inactive	inactive			inactive	inactive
CCCCCCCCCCCCCCCCOCCOCCOCCOCCOCCOCCOCCOCCOCCOCCOCCOCCOCCOCCOCCOCCOCCOCCOCCOCCO	inactive	6.68 µM (active)		inactive		inactive	inactive	inactive	inactive	inactive	inactive	inactive	inactive	inactive	inactive				23.7 µM (active)
CN1CCN(C(c2ccccc2)c2ccc(Cl)cc2)CC1 (configuration not stated)	inactive	inactive		inactive	inactive	inactive	inactive	inactive	inactive	inactive	inactive	inactive		inactive	inactive		inactive	inactive	
N#Cc1ccc2c(c1)N(CCCN1CCC(O)CC1)c1ccccc1S2	inactive	inactive		inactive	inactive	inactive	inactive	inactive	inactive	inactive	inactive	inactive		inactive	inactive	inactive	inactive	inactive	
Clc1cc(Cl)c(OCC#CI)cc1Cl	inactive	26.6 µM (active)		inactive	inactive	inactive	inactive	inactive	inactive	inactive	inactive	inactive		inactive	inactive	26.8 µM [inconclusive] (active)		9.44 µM (active)	4.73 µM (active)
C[N+]1(C)[C@@H]2CC(OC(=O)C(O)(c3cccs3)c3cccs3)C[C@H]1[C@@H]1O[C@@H]12 (some centres not stated)	inactive	inactive		inactive	inactive	inactive	inactive	inactive	inactive	inactive	inactive	inactive	inactive	inactive	inactive		inactive	inactive	inactive
C=C1CC[C@H](O)CC1=C/C=C1\CCC[C@]2(C)[C@@H]([C@H](C)CC[C@@H](O)C(C)(C)O)CC[C@@H]12	inactive	21.1 µM (active)		inactive	inactive	inactive	inactive	inactive	inactive	inactive	inactive	inactive	inactive	inactive	inactive			inactive	
CCOC(=O)CN[C@@H](C(=O)N1CC[C@H]1C(=O)NCc1ccc(/C(N)=N/O)cc1)C1CCCCC1	inactive	inactive		inactive	inactive	inactive	inactive	inactive		inactive	inactive	inactive	inactive	inactive	inactive	inactive	inactive	inactive	inactive
CN1c2c(nc(N)[nH]c2=O)NCC1CNc1ccc(C(=O)NC(CCC(=O)O)C(=O)O)cc1 (configuration not stated)	inactive	inactive		inactive	inactive	inactive	inactive	inactive	inactive	inactive	inactive	inactive	inactive	inactive	inactive	inactive	inactive	inactive	
COc1ccc2c(c1)OC(C)(C)C(c1ccccc1)C2c1ccc(OCCN2CCCC2)cc1 (configuration not stated)	inactive	29.8 µM (active)		inactive	inactive	inactive	inactive	inactive	inactive	inactive	inactive	inactive	inactive	inactive	inactive			inactive	
CC1(C)C(\C=C/C=C\C=C/C=C2/N(CCCCS(=O)(=O)O)c3ccc4ccccc4c3C2(C)C)=[N+](CCCCS(=O)(=O)[O-])c2ccc3ccccc3c21	inactive	inactive		inactive	inactive	inactive	inactive		inactive	inactive	inactive	inactive		inactive	inactive	inactive		inactive	
